Source: PubChem BioAssay
nsP2pro primary – CHIKV nsP2 protease inhibition, primary qHTS | AID 1964107 | Potency, µM (top dose mostly 24.9 µM), usual class: inhibitors | 31,000 tested, 1.1% active | FRET peptide cleavage, nsP2pro, fluorescence 1 h | Q8JUX6; note: nearly all actives have a fitted effect of over 60% in size
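Recombinant nsP2pro (150 nM) was preincubated with compound 15 min at room temperature in 10 mM Tris-HCl pH 8.0, 0.01% Tween 20. Peptide 2 FRET substrate (2.5 uM) was then added and fluorescence read after 1 h. Seven-point series, up to 25 uM.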
nsP2 cell sec – cell-based CHIKV nsP2 protease inhibition, secondary | cell-based CHIKV nsP2 protease reporter assay | Potency, µM (series often up to 51.1 µM), hits mostly inhibitors | 450 tested, 10% active | AID 1964100 | shares compounds with nsP2pro primary; note: nearly all actives have a fitted effect of over 70% in size
NSP2 full ctr – inhibits full-length CHIKV NSP2 enzyme; Full-length CHIKV NSP2 protease enzymatic counterscreen; AID 1964101; 410 tested, 39% active; shares compounds with nsP2pro primary; Potency, µM (series often up to 50.7 µM), hits mostly inhibitors; note: nearly all actives have a fitted effect of over 65% in size
Furin counter – selectivity counter-screen for CHIKV nsP2 protease inhibitors: human furin; 410 tested, 6% active; shares compounds with nsP2pro primary; Recombinant human furin enzymatic counterscreen, fluorogenic substrate; AID 1964102; Potency, µM (top dose mostly 50.6 µM), hits mostly inhibitors
nsP2 NS23 pep – selectivity test for CHIKV nsP2 protease inhibitors: endogenous NS2/3 peptide | Potency, µM (series often up to 51 µM), most hits filed as inhibitors | AID 1964103 | Purified CHIKV nsP2 protease, endogenous NS2/3 peptide cleavage | 410 tested, 34% active | shares compounds with nsP2pro primary; note: nearly all actives have a fitted effect of over 55% in size
Papain counter – inhibits papain in a CHIKV nsP2 protease selectivity counterscreen | shares compounds with nsP2pro primary | purified papain protease activity, enzymatic inhibition | Potency, µM (highest dose often 51 µM), usual class: inhibitors | 410 tested, 5% active | AID 1964104
Target sequence (P00784 whole entry, looked up): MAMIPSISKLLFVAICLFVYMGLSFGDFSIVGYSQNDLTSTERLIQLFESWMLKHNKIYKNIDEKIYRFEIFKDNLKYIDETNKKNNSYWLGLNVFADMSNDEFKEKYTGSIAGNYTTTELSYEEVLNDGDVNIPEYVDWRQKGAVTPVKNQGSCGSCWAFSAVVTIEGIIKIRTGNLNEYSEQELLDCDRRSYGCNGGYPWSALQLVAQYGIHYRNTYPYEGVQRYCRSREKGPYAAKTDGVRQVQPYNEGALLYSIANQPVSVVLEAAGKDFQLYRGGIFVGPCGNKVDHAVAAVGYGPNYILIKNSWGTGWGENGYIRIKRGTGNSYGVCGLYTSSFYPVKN
nsP2pro confirm – confirmation of CHIKV nsP2 protease inhibitors | shares compounds with nsP2pro primary | CHIKV nsP2 protease enzymatic activity, qHTS | Potency, µM (top dose mostly 25.5 µM), actives largely listed as inhibitors | 410 tested, 43% active; note: nearly all actives have a fitted effect of over 75% in size
HCV NS3 4A cs – HCV NS3/4A protease inhibition, counterscreen; shares compounds with nsP2pro primary; HCV NS3/4A protease biochemical counterscreen; Potency, µM (highest dose often 50.9 µM), hits mostly inhibitors; 410 tested, 20% active; AID 1964106; note: nearly all actives have a fitted effect of over 55% in size
Each line names hits and unclear results; the compound was inactive in the other large screens (follow-up assays come after a bar, where shown); ! = not confirmed by another sample. Only a selection was taken, and hits are over-represented in it overall. Calls come from the whole dose curve.

COc1cccc(-n2c(=O)[nH]c3cc(Cl)n(-c4ccc(-c5cccc(OC)c5O)cc4)c3c2=O)c1	none
Cc1c(-c2ccccc2F)[nH]c2ccc(CNC(=O)C3C=CCN3)cc12 (centres undefined)	none
COc1ccc(-c2nc3ccc(OC)cc3s2)cc1	none
NNc1ccc(NC(=O)c2cccs2)cn1	none
Cc1cc(C)nc(NC(=S)N2CCN(c3cc(C(F)(F)F)nc4ccccc34)CC2)c1	none
CC(C)c1cnn2c(NCc3ccccc3-n3cccn3)nc(OC3CCCNC3)nc12 (centres undefined)	none
CSCC(=O)N[C@H]1CCN2C(=O)c3cc(-c4ccc(Cl)cc4)ccc3NC(=O)[C@H]12	none
Cc1ccccc1C(=O)Nc1ccc2c(c1)CCCN2C(=O)c1cccs1	none
Cc1cc(C)nc(NC(=S)N2CCN(c3ccc(Cl)nn3)CC2)c1	none
CC1=C(c2ccc(C)c(C)c2)S(=O)(=O)N=C1N1CCC(C(=O)NCc2ccc(Cl)cc2)CC1	none
Cc1noc(C)c1-c1cc2c(cc(C)n2CCN(C)C)c(Nc2ccncn2)n1	none
CC(C(=O)O)c1ccc(CC2CCCC2=O)cc1 (centres undefined)	none
CC(=O)N1CCC(C(=O)NC2CCc3n[nH]c(=O)n3CC2)CC1 (centres undefined)	none
COc1ccc2c(c1)C(CN1CCN(c3ccc4oc(C(=O)O)cc4c3Cl)CC1)=CC(C)(C)CO2	none
N#Cc1ccnc(N2C(=O)CC[C@H]2C(=O)N(c2cncc(F)c2)[C@H](C(=O)NC2CC(F)(F)C2)c2ccccc2Cl)c1	nsP2pro primary inconclusive | nsP2 cell sec inconclusive | NSP2 full ctr inactive | Furin counter inactive | nsP2 NS23 pep inactive | Papain counter inactive | nsP2pro confirm inactive | HCV NS3 4A cs inconclusive
CN(CCc1ccc(Nc2ncc(-c3cccnc3)s2)cc1)Cc1ccccc1	none
COc1ccc(-c2ccc3ccccc3n2)c(OC)c1OC	none
COc1ccc(Oc2c(Cl)cnn(-c3cc(C)cc(C)c3)c2=O)cc1	none
Cc1c(P(=S)(c2ccccc2)c2ccccc2)c2ccccc2n1C(=O)NCc1ccccc1	none
COc1cc(O)c(C(CC(=O)N2CCCC(C(F)(F)F)C2)c2ccc3c(c2)OCO3)c(OC)c1 (centres undefined)	none
C[C@@]12C[C@@H](c3ccoc3)OC(=O)C1CC[C@]1(C)[C@H]2[C@H]2C=C[C@]1(O)C(=O)O2 (some centres undefined)	nsP2pro primary 5.44µM | nsP2 cell sec inactive | NSP2 full ctr inactive | Furin counter inactive | nsP2 NS23 pep inactive | Papain counter inactive | nsP2pro confirm inactive | HCV NS3 4A cs inactive
COCCN1C(=O)CO[C@H]2CN(c3ncccn3)C[C@H]21	nsP2pro primary 7.9µM | nsP2 cell sec inactive | NSP2 full ctr 33µM | Furin counter inconclusive | nsP2 NS23 pep inconclusive | Papain counter inactive | nsP2pro confirm 16µM | HCV NS3 4A cs inconclusive
CNC(=O)c1cc(C2CC2)nc2onc(C3CCN(C(=O)C4CCCCC4)CC3)c12	none
Cc1nc(C)c(-c2ccc3ncnc(NCCc4cnc[nH]4)c3c2)s1	none
COc1ccc(N2CCN(C(c3ccccc3)c3nnc(-c4ccccc4Cl)o3)CC2)cc1 (centres undefined)	nsP2pro primary inconclusive | nsP2 cell sec inconclusive
Cn1nnc(-c2ccc(-c3ccc(N4C[C@@H](CO)OC4=O)cc3F)cn2)n1	none
CCNC(=O)C1CCC(C(=O)Nc2ccc([S+](=O)([O-])Nc3nccs3)cc2)CC1 (centres undefined)	none
COc1cccc(CNc2ccc(S(=O)(=O)Nc3ncc(C)s3)cc2)c1O	none
[2H]C([2H])([2H])NC(=O)c1nnc(NC(=O)C2CC2)cc1Nc1cccc(-c2ncn(C)n2)c1OC	none
Cc1nc(C2CCN(C(=O)Cc3ccccc3)CCN2C(=O)Cc2ccccc2)n[nH]1 (centres undefined)	nsP2pro primary inconclusive | nsP2 cell sec inactive | NSP2 full ctr inconclusive | Furin counter inactive | nsP2 NS23 pep inconclusive | Papain counter inactive | nsP2pro confirm inconclusive | HCV NS3 4A cs inconclusive
